This note sets out measurements from paper PMC4336329 (PLoS ONE, 2015).

Screen size: about 310,000 compounds; about 14,000 (4.5%) showed an effect of 50% or more. Effects have a minus sign here. Shown is part of a subset that was picked to be rich in strong results.
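Also: peak tail current of the secondary pulse compared with the same well before compound.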

The target in this assay is human ether-à-go-go-related gene (hERG) potassium channel (human, UniProt Q12809). As to the kind of experiment: primary screen, population patch clamp on CHO cells stably expressing hERG; higher = less effect of the substance.
human ether-à-go-go-related gene (hERG) potassium channel, sequence (Q12809 whole entry, looked up): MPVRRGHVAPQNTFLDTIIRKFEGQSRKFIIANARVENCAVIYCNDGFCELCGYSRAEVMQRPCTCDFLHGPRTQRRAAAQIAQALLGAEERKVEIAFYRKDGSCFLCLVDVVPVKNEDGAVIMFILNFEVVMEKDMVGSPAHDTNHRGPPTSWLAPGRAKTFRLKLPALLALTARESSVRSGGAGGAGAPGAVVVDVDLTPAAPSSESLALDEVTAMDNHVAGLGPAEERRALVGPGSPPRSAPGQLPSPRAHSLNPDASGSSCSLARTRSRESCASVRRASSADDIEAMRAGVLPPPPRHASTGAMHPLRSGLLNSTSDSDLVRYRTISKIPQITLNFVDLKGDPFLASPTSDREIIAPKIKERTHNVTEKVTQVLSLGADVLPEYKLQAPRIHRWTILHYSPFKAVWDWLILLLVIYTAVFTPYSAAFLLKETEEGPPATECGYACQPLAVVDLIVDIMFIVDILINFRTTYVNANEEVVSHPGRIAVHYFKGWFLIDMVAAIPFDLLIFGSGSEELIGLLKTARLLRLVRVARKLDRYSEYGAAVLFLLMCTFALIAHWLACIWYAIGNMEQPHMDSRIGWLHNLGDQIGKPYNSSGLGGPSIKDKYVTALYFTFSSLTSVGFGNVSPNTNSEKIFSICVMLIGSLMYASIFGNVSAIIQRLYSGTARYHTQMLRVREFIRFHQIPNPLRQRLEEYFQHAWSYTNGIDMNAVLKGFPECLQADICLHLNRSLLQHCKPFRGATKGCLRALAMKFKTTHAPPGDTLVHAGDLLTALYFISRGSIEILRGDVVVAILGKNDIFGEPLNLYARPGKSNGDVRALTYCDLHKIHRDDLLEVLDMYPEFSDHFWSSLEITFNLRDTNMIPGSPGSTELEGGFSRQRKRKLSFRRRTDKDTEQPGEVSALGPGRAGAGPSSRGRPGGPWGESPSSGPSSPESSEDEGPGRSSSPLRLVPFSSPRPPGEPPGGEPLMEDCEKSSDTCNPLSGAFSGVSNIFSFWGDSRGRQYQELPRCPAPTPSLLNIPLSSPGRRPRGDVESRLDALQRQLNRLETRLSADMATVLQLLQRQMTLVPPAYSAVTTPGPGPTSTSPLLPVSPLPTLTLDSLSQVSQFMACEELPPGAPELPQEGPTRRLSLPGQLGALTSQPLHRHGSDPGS
On to `COc1ccc(C(c2nnnn2Cc2cccs2)N2CCN(c3ccccc3F)CC2)cc1OC.Cl` (centres unmarked), for which the “hERG current change (%, negative = inhibition) at 10uM” value is listed as -39.6%.
As to `CC1CCN(c2ccccc2NC(=O)c2ccc([N+](=O)[O-])o2)CC1`, the “hERG current change (%, negative = inhibition) at 10uM” value is 25%.
As for `Cl.Fc1ccc(Nc2nc(N3CCOCC3)c3ccccc3n2)cc1`, the “hERG current change (%, negative = inhibition) at 10uM” value is -2.91%.
Turning to `C[C@H](NS(=O)(=O)c1ccc2c(c1)OCCCO2)C(=O)N1CCN(Cc2ccc(C#N)cc2)CC1`, the “hERG current change (%, negative = inhibition) at 10uM” value was -61.1%.
In the case of `CCCC/C(O)=C1\C(=O)CC(C)(C)CC1=NCCCCCC(=O)O`, the “hERG current change (%, negative = inhibition) at 10uM” value turned out to be 7.59%.
On to `Cc1ccnn1-c1ccc(C(=O)N2CCCN(S(=O)(=O)c3ccc(F)cc3)CC2)cc1`, for which the “hERG current change (%, negative = inhibition) at 10uM” value is given as -69.7%.
On to `O=[N+]([O-])c1ccc2c(c1)[nH]c(=S)n2-c1ccccc1`, for which the “hERG current change (%, negative = inhibition) at 10uM” value is 36.4%.
Take `N/C(=N\OC(=O)COc1ccc(Cl)cc1Br)c1cccnc1`: the “hERG current change (%, negative = inhibition) at 10uM” value was -8.3%.
Regarding `O=C(NC1CCCC1)C(c1ccc(Cl)cc1)N1CCN(C2CCCCC2)CC1` (centres unmarked), the “hERG current change (%, negative = inhibition) at 10uM” value was -59.3%.
For the molecule `S=c1[nH]nc(-c2ccc(Cl)cc2)n1/N=C/c1ccco1`, the “hERG current change (%, negative = inhibition) at 10uM” value was 14.3%.
Consider `C#CCNC(=O)C1=C[C@H](c2coc3ccccc3c2=O)[C@@H](CCCO)[C@H](OCC)O1`, for which the “hERG current change (%, negative = inhibition) at 10uM” value is listed as -23.3%.
In the case of `S=c1[nH]nc(-c2cc(-c3ccsc3)n[nH]2)n1-c1cccc2ccccc12`, the “hERG current change (%, negative = inhibition) at 10uM” value came out at -12.6%.
Turning to `CN(C)CCn1c(=N)n(CC(O)c2ccc(Cl)c(Cl)c2)c2ccccc21.Cl` (centres unmarked), the “hERG current change (%, negative = inhibition) at 10uM” value is -66.1%.
Next, `O=C(N/N=C/c1ccc([N+](=O)[O-])cc1)c1cccc2cc[nH]c12`: 12.4%; `Cc1ccc(-c2cc(C(=O)N3CCN(c4ncccn4)CC3)c3ccccc3n2)cc1`: -40.9%.
The figure for `COc1ccc(O)c(-c2cc(-c3cccs3)[nH]n2)c1` is 0.169%; for `CC(C)CNC(C(=O)Nc1ccc([N+](=O)[O-])cc1Br)c1ccccc1.O=C(O)C(=O)O` (centres unmarked) it is -9.16%.
Consider `Cc1c(NC(=O)C(C)OC(=O)c2cc(Cl)ccc2O)c(=O)n(-c2ccccc2)n1C` (centres unmarked), for which the “hERG current change (%, negative = inhibition) at 10uM” value is listed as 15.3%.
In the case of `O=C1/C(=C/c2ccccc2Cl)N2CCC1CC2`, the “hERG current change (%, negative = inhibition) at 10uM” value came out at -14.1%.
Regarding `CC1CCN(C(=O)COC(=O)c2ccccc2NC(=O)c2ccco2)CC1`, the “hERG current change (%, negative = inhibition) at 10uM” value is reported as -60.9%.
Take `Cc1ccc2c(c1)N(CCCC(=O)Nc1cccc(C(F)(F)F)c1)C(=O)CO2`: the “hERG current change (%, negative = inhibition) at 10uM” value was found to be 12.9%.
`COc1ccc(CN2CCN(Cc3ccccc3F)CC2)cc1.O=C(O)C(=O)O`: the “hERG current change (%, negative = inhibition) at 10uM” value is listed as -43.2%.
Next, `Nc1nonc1-n1nnc(C(=O)N/N=C/c2ccc(OCc3ccccc3)cc2)c1CN1CCCCC1`: 7.17%; `Cc1cccc(OCCc2nnc(N)s2)c1C`: 15.2%; `Cc1ccc(-n2nc3c(=O)n(CC(=O)NCc4cccs4)nc(C)c3c2C)cc1`: -20.1%.
As to `CCn1nc(C)cc1C(=O)N1CCCC(C(=O)c2ccccc2SC)C1` (centres unmarked), the “hERG current change (%, negative = inhibition) at 10uM” value is listed as -1.16%.
Take `N=c1c2c3c(sc2ncn1CCN1CCOCC1)CCCCC3`: the “hERG current change (%, negative = inhibition) at 10uM” value is listed as -42.9%.
Take `Nc1ncncc1-c1ccc([N+](=O)[O-])cc1`: the “hERG current change (%, negative = inhibition) at 10uM” value is recorded as -9.28%.
Next, `Cc1cc(C)cc(NC(=O)CSc2ccc(-c3ccccn3)nn2)c1`: 8.61%; `COC(=O)C1=C(C(=O)OC)C(c2ccc(OC)c(OC)c2)c2sc(=O)[nH]c2S1` (centres unmarked): -54.8%.
In the case of `Cc1cc(C)cc(OCC(=O)Nc2cc(C)on2)c1`, the “hERG current change (%, negative = inhibition) at 10uM” value is given as 15.9%.
As for `CCOC(=O)[C@H]1[C@H]2COc3ccc(Cl)cc3[C@@H]2N2C(=O)c3cc(Cl)ccc3NC(=O)[C@@]12C`, the “hERG current change (%, negative = inhibition) at 10uM” value is reported as 3.59%.
The figure for `O=C(NC(=S)NCC1CCCO1)c1ccccc1Br` (centres unmarked) is 4.66%; for `COc1ccc(Cn2nnnc2C(c2cc3ccc(OC)cc3[nH]c2=O)N2CCCCCC2)cc1` (centres unmarked) it is -13.6%.
On to `CCOC(=O)c1n[nH]n(-c2cc(Cl)cc(Cl)c2)c1=O`, for which the “hERG current change (%, negative = inhibition) at 10uM” value came to 25.7%.
The figure for `CCN(CC(=O)Nc1ccc2c(c1)OCCO2)Cc1cc(=O)n2ccsc2n1` is 3.88%; for `CC1(C)O[C@@H]2CC3C4C[C@H](F)C5=CC(=O)C=CC5(C)C4C(O)CC3(C)[C@]2(C(=O)CO)O1` (some centres unmarked) it is 1.68%; for `O=C(NCCc1ccc(Cl)cc1)C(=O)c1c[nH]c2ccccc12` it is -10.8%.
Consider `Cc1c(NS(=O)(=O)c2ccc(Br)cc2)c(=O)n(-c2ccccc2)n1C`, for which the “hERG current change (%, negative = inhibition) at 10uM” value is reported as -6.03%.
Turning to `CCCC(c1nnnn1C1CCCCC1)N1CCN(C2CCCC2)CC1.Cl` (centres unmarked), the “hERG current change (%, negative = inhibition) at 10uM” value is -46.4%.
Next, `Cc1ccc(S(=O)(=O)NCCCNc2ccc([N+](=O)[O-])cc2)cc1`: -65.2%.
Turning to `Fc1ccc(C2=CC(c3ccco3)n3nnnc3N2)cc1` (centres unmarked), the “hERG current change (%, negative = inhibition) at 10uM” value was determined as -6.76%.
The figure for `CN1CCCC(CC2Oc3ccccc3Sc3ccccc32)C1.O=C(O)C(=O)O` (centres unmarked) is -67%.
For the molecule `Cc1cccc(Nc2nc(N)nc(CN3CCN(C)CC3)n2)c1`, the “hERG current change (%, negative = inhibition) at 10uM” value is given as -39.2%.
